BCR signal inh = chronic active BCR signaling inhibition; ABC-DLBCL IkBa-CBG/CBR reporter, luminescence ratio, 4 h; Potency, µM (highest dose often 46.1 µM), for the others: top-dose activity change, negative = inhibition, actives largely listed as inhibitors; 340,000 compounds, 0.05% hits; active = well fitted inhibition curve with a large enough effect in the signal ratio, with a control signal flat, not every such curve was filed as active; inconclusive = small, poorly fitted or top-dose-only effect, or effect the other way, or a change in a side signal; the % refers to the signal ratio;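 note: potency is the fitted concentration of half-maximal effect; plate controls were basal doxycycline-induced cells for no effect and cells given 10 µM MG132 for full effect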
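Cell line TMD8 (human ABC DLBCL), stably expressing tet-inducible CBG68-IkBa fusion and CBR; IMDM/0.5% FBS; cpd up to 46 uM; dox induction, 4 h, 37C/5% CO2; dual luminescence; green/red ratio; MG132 control.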
DT40 TDP1 no CPT = qHTS for Inhibitors of human tyrosyl-DNA phosphodiesterase 1 (TDP1): qHTS in cells in absence of CPT; Potency, µM (titrated, usually from 46.2 µM), inactives show top-dose activity change, negative = growth inhibition, hits mostly inhibitors; 420,000 compounds, 15% hits; DT40 Tdp1-/- hTDP1 cells, no CPT, ATP luminescence, 48 h; note: potency is the fitted concentration of half-maximal effect; % is set by controls: 0 for no effect and ±100 for the full control effect; nearly all actives have a fitted effect of over 55% in size
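Camptothecin absent (DMSO only). Human TDP1-complemented DT40 knockout cells, 400 cells/well, 37 °C for minimum 48 hr; ATP measured via CellTiter-Glo, 30 min dark incubation, luminescence.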
IL-1B inflam inh = inflammasome signaling inhibition, IL-1 beta readout; AID 743279; THP-1 LPS/ATP IL-1B secretion, AlphaLISA, 16 h; hits give low values; 360,000 compounds, 4.7% hits; activity change, % at 57.5 µM; in the data active = activity change below about -50%; inconclusive = mostly about -30% to -49%; note: % is set by controls: 0 for no effect and ±100 for the full control effect
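THP-1 cells pretreated 1 hr with compounds (up to 57.5 uM final), then stimulated with LPS (250 ng/mL final) plus ATP (1.25 mM final); secreted IL-1B measured by AlphaLISA after 16 hr, decreased signal indicating inhibition.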
MCF10A rerep = induces DNA re-replication in MCF 10a normal breast cells; 350,000 compounds, 2.9% hits; Potency, µM (top dose mostly 46.1 µM), for inactives: at the top dose activity, positive = re-replication, hits mostly activators; MCF 10A DNA re-replication, Hoechst nuclear intensity, 48 h; note: potency is the fitted concentration of half-maximal effect; % of control where 0% means no effect; nearly all actives have a fitted effect of over 50% in size
DT40 TDP1 CPT = growth inhibition of DT40 Tdp1-/-;hTDP1 cells with camptothecin (screen for TDP1 inhibitors); chicken DT40 Tdp1-/-;hTDP1 cells + 20 nM CPT, ATP luminescence, 48 h; Potency, µM (series often up to 46.2 µM), inactives show at the highest dose activity change, negative = growth inhibition, hits mostly inhibitors; 420,000 compounds, 12% hits; AID 686979; note: potency is the fitted concentration of half-maximal effect; % is set by controls: 0 for no effect and ±100 for the full control effect; nearly all actives have a fitted effect of over 55% in size
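Chicken DT40 Tdp1-/- cells complemented with human TDP1, 400 cells/well, exposed to compounds plus 20 nM camptothecin for at least 48 h at 37 C; viability read as ATP content by CellTiter-Glo luminescence.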
SW480 rerep = DNA re-replication induction in SW480 cells; SW480 DNA re-replication, Hoechst DNA content imaging, 48 h; Potency, µM (series often up to 46.1 µM), for inactives: top-dose re-replication activation, hits mostly activators; 340,000 compounds, 1.8% hits; AID 624297; note: potency is the fitted concentration of half-maximal effect; % of control where 0% means no effect; nearly all actives have a fitted effect of over 55% in size
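Treated cells incubate 48 hr (37 C, 5% CO2), are stained 40 min with Hoechst, and nuclear fluorescence is enumerated; a rise in nuclei with high DNA signal marks re-replication.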
An asterisk follows results filed as active. This is a sample that favours compounds with a hit; in the whole collection about 19% have one here. Unless noted, calls come from the whole dose curve; as a rule, active = well fitted curve in the direction sought with a large enough effect; inconclusive = small, poorly fitted or top-dose-only effect, or another doubt; inactive = no such curve, though single readings can be large; an effect the other way counts as inactive or inconclusive.

COc1ccc(-n2c(SCC(=O)NCC3CCCO3)nc3c(c2=O)SC(C)C3)cc1 (configuration not stated) was read as BCR signal inh -1%, DT40 TDP1 no CPT 2%, IL-1B inflam inh -7, MCF10A rerep 9%, DT40 TDP1 CPT -4% and SW480 rerep 0%.
For CCCCN1C(Nc2ccccc2)=NC[C@@H]1CC(C)C the results were BCR signal inh -1%, DT40 TDP1 no CPT inconclusive, IL-1B inflam inh -2, MCF10A rerep 7%, DT40 TDP1 CPT inconclusive and SW480 rerep -1%.
Screening COc1cccc(CNc2nc3ccccc3n2C(C)C)c1O returned BCR signal inh -8%, DT40 TDP1 no CPT inconclusive, IL-1B inflam inh inconclusive, MCF10A rerep 1%, DT40 TDP1 CPT 21µM* and SW480 rerep -2%.
O=C(Nc1ccccc1N1CCOCC1)C1CCCO1 (configuration not stated) was read as BCR signal inh 2%, DT40 TDP1 no CPT 2%, IL-1B inflam inh 10, MCF10A rerep -7%, DT40 TDP1 CPT -21% and SW480 rerep -3%.
Screening O=C(NCC1CCCO1)c1cccc(S(=O)(=O)N2CCCCC2)c1 (configuration not stated) returned BCR signal inh -5%, DT40 TDP1 no CPT -4%, IL-1B inflam inh 0, MCF10A rerep -6%, DT40 TDP1 CPT -2% and SW480 rerep inconclusive.
Screening COc1cccc(Oc2ccc(C(F)(F)F)cc2NC(=O)CCc2nc3ccccc3c(=O)[nH]2)c1 returned BCR signal inh 4%, DT40 TDP1 no CPT 18µM*, IL-1B inflam inh 18, MCF10A rerep inconclusive, DT40 TDP1 CPT 16µM* and SW480 rerep inconclusive.
`N#Cc1ccccc1NS(=O)(=O)c1cc2c3c(c1)CCC(=O)N3CCC2` gave BCR signal inh -1%, DT40 TDP1 no CPT -8%, IL-1B inflam inh 44, MCF10A rerep 4%, DT40 TDP1 CPT -2% and SW480 rerep -5%.
CC1(C)Cc2c(C#N)c(NCCc3ccccc3)nc(-c3ccco3)c2CO1 was read as BCR signal inh 6%, DT40 TDP1 no CPT inconclusive, IL-1B inflam inh inconclusive, MCF10A rerep 15µM*, DT40 TDP1 CPT inconclusive and SW480 rerep 6.5µM*.
For CCOC(=O)N1CCC(N(C(=O)Nc2cccc(OC)c2)C(C)CC)CC1 (configuration not stated) the results were BCR signal inh -2%, DT40 TDP1 no CPT 10µM*, IL-1B inflam inh 16, MCF10A rerep -10%, DT40 TDP1 CPT 21µM* and SW480 rerep -4%.
Screening CN=c1scc(-c2ccc(F)cc2)n1/N=C/c1ccc(O)c(O)c1 returned BCR signal inh inconclusive, DT40 TDP1 no CPT 0.82µM*, IL-1B inflam inh 50, MCF10A rerep inconclusive, DT40 TDP1 CPT 1.2µM* and SW480 rerep 15µM*.
`COc1ccc2[nH]c(=O)c(CN(C(=O)NC3CCCCC3)C3CCCCC3)cc2c1` gave BCR signal inh -5%, DT40 TDP1 no CPT 21µM*, IL-1B inflam inh 2, MCF10A rerep 2%, DT40 TDP1 CPT 21µM* and SW480 rerep 16%.
For O=C(CCCN1C(=O)NC2(CCCC2)C1=O)Nc1cccc(S(=O)(=O)N2CCOCC2)c1 the results were BCR signal inh 1%, DT40 TDP1 no CPT -15%, IL-1B inflam inh 6, MCF10A rerep 3%, DT40 TDP1 CPT 3% and SW480 rerep 9%.
CCOc1ccccc1Nc1nc2c(S(=O)(=O)c3ccc(C)cc3)nnn2c2ccsc12 was read as DT40 TDP1 no CPT inconclusive and DT40 TDP1 CPT -11%.
Cc1ccc(-n2ncc(C(=O)N3CCN(C(=O)c4ccco4)CC3)c2C2CCN(C(=O)OC(C)(C)C)CC2)cc1C was read as BCR signal inh 4%, DT40 TDP1 no CPT 8%, IL-1B inflam inh -5, MCF10A rerep 3%, DT40 TDP1 CPT -8% and SW480 rerep -22%.
COc1c([N+](=O)[O-])ccc(N)c1N was read as DT40 TDP1 no CPT -21% and DT40 TDP1 CPT -18%.
Cc1ccc(N=Cc2ccc[nH]2)c(O)c1 was read as BCR signal inh 3%, DT40 TDP1 no CPT inconclusive, IL-1B inflam inh 0, MCF10A rerep 17%, DT40 TDP1 CPT 21µM* and SW480 rerep 17%.
Screening N#Cc1ccc(OCC(=O)NNC(=S)NC(=O)C2CC2)cc1 returned BCR signal inh 0%, DT40 TDP1 no CPT 21µM*, IL-1B inflam inh 15, MCF10A rerep -5%, DT40 TDP1 CPT inconclusive and SW480 rerep -2%.
`COc1ccccc1NS(=O)(=O)c1cc(NC(=O)c2ccc(=O)[nH]c2)ccc1N1CCOCC1` gave BCR signal inh 4%, DT40 TDP1 no CPT 16µM*, IL-1B inflam inh 38, MCF10A rerep 6%, DT40 TDP1 CPT inconclusive and SW480 rerep -5%.
`CC(C)OC(=O)c1cc2c(ccn2C)n1CC(=O)N1CCC(Cc2ccccc2)CC1` gave BCR signal inh -3%, DT40 TDP1 no CPT 21µM*, IL-1B inflam inh -8, MCF10A rerep inconclusive, DT40 TDP1 CPT inconclusive and SW480 rerep 2%.
For Cc1cc(C)c(-c2csc(NC(=O)C3=COCCO3)n2)cc1C the results were BCR signal inh 20%, DT40 TDP1 no CPT 21µM*, IL-1B inflam inh -12, MCF10A rerep inconclusive, DT40 TDP1 CPT 23µM* and SW480 rerep 13%.
Cc1cc(C)c(-n2c(SCCS(=O)(=O)c3ccc(F)cc3)n[nH]c2=O)c(C)c1 was read as BCR signal inh inconclusive, DT40 TDP1 no CPT 23µM*, IL-1B inflam inh -97*, MCF10A rerep inconclusive, DT40 TDP1 CPT 26µM* and SW480 rerep inconclusive.
CCOC(=O)C1CCN(C(=O)Cn2nc(C)n3c(cc4cc(F)ccc43)c2=O)CC1 was read as BCR signal inh -7%, DT40 TDP1 no CPT inconclusive, IL-1B inflam inh 16, MCF10A rerep -8%, DT40 TDP1 CPT inconclusive and SW480 rerep -3%.
For CN(C)C(CNc1ccc(S(C)(=O)=O)cc1[N+](=O)[O-])c1ccccc1 (configuration not stated) the results were BCR signal inh -1%, DT40 TDP1 no CPT -15%, IL-1B inflam inh 0, MCF10A rerep 15%, DT40 TDP1 CPT 1% and SW480 rerep -1%.
CCOC(=O)C1CCCN(C(=O)Cn2ncc3c(C)n(Cc4ccccc4F)c(C)c3c2=O)C1 (configuration not stated) was read as DT40 TDP1 no CPT 18µM* and DT40 TDP1 CPT 26µM*.
`O=S(=O)(c1ccc(Cl)c(S(=O)(=O)N2CCCC2)c1)N1CCCC1` gave BCR signal inh 6%, DT40 TDP1 no CPT 0%, IL-1B inflam inh 24, MCF10A rerep 16%, DT40 TDP1 CPT 1% and SW480 rerep 0%.

From PubChem BioAssay
